According to PubChem BioAssay (Tox21):
Inconclusive results are not listed. Activity calls are given as the source filed them. Unless noted, calls come from the whole dose curve; as a rule, active = well fitted curve in the direction sought with a large enough effect in the repeat runs; inconclusive = weak or mixed curves; inactive = no such curve, though single readings can be large; an effect the other way counts as inactive or inconclusive.

Tests used:
[1] = qHTS assay for small molecule agonists of the p53 signaling pathway (AID 651631; calls by dose curve; note: nearly all actives have a fitted effect of over 15% in size)
Summary of the method: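 Beta-lactamase reporter activity under p53 response elements was quantified in HCT-116 cells by FRET fluorescence, following 16 h incubation with test compounds at 37 °C and 2 h substrate development at room temperature.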

[2] = qHTS assay for small molecules that induce genotoxicity in human embryonic kidney cells expressing luciferase-tagged ATAD5 (AID 651632); note: nearly all actives have a fitted effect of over 15% in size
Summary of the method: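 Increased luciferase signal from ATAD5-tagged reporter cells indicates DNA-damage-driven ATAD5 induction. HEK293T cells are treated for 16 hr at 37C before detection with Amplite.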

[3] = qHTS assay for small molecule agonists of the p53 signaling pathway - cell viability (AID 651633; calls by dose curve;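 note: p53RE-bla HCT reporter cells with a stable beta-lactamase p53 reporter; nearly all actives have a fitted effect of over 30% in size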)
Summary of the method: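 p53RE-bla cells were treated with compound for 16 hours at 37 C. Cytotoxicity was then measured as CellTiter-Glo luminescence after 30 min at room temperature.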

[4] = qHTS assay for small molecules that induce genotoxicity in human embryonic kidney cells expressing luciferase-tagged ATAD5 - cell viability (AID 651634; calls by dose curve; note: nearly all actives have a fitted effect of over 25% in size)
Summary of the method: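 Cytotoxicity counterscreen in HEK293T cells bearing an ATAD5-luciferase reporter: live-cell protease activity measured by CellTiter-Fluor fluorescence after 15.5 hr compound exposure.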

[5] = qHTS assay to test for compound auto fluorescence at 590 nm (red) in HepG2 cells (AID 720674)
Summary of the method: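 Fluorescence at 590 nm emission following 540 nm excitation was recorded from HepG2 wells one hour after compound transfer, with DMSO-only wells as vehicle and Rose Bengal sodium equivalency as the scale.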

[6] = qHTS assay to test for compound auto fluorescence at 535 nm (green) in HepG2 cells (AID 720675)
[7] = qHTS assay to test for compound auto fluorescence at 460 nm (blue) in HEK293 cells (AID 720678)
Summary of the method: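 HEK293 cells (2,000 per well, medium with 10% dialyzed FBS) attached for 4-5 hr at 37C, then received compound and stood overnight at 37C, 5% CO2. Blue fluorescence was read at Ex/Em 405/460 nm and expressed relative to triamterene.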

[8] = qHTS assay to test for compound auto fluorescence at 590 nm (red) in HEK293 cells (AID 720679)
Summary of the method: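 HEK293 cells (2,000/well, medium with 10% dialyzed FBS) attached for 4-5 hr at 37C, received 23 nL compound and were incubated overnight at 37C, 5% CO2. Red fluorescence was then read at 540/590nm Ex/Em, referenced to Rose Bengal sodium.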

[9] = qHTS assay to test for compound auto fluorescence at 535 nm (green) in HEK293 cells (AID 720680)
[10] = qHTS assay to test for compound auto fluorescence at 460 nm (blue) in HEK293 cell free culture (AID 720681)
Summary of the method: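 Compounds were added to cell-free DMEM with 10% FBS and fluorescence read directly. The blue channel used 405 nm excitation and 460 nm emission, with triamterene as the reference fluorophore.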

[11] = qHTS assay to test for compound auto fluorescence at 535 nm (green) in HEK293 cell free culture (AID 720682)
Summary of the method: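 Each library compound, or DMSO control, is added by pintool to medium alone, comprising DMEM and 10% FBS. Emission at 535 nm following 485 nm excitation is quantified against fluorescein.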

[12] = qHTS assay to test for compound auto fluorescence at 590 nm (red) in HEK293 cell free culture (AID 720683)
Summary of the method: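 Cell-free wells of DMEM with 10% FBS received compound, and intrinsic fluorescence was read at excitation/emission 540/590 nm. Values expressed as equivalence to Rose Bengal sodium.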

[13] = qHTS assay to test for compound auto fluorescence at 590 nm (red) in HepG2 cell free culture (AID 720684)
Summary of the method: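 Compounds are added to culture medium (MEM, 10% FBS) lacking cells, then fluorescence is read at excitation 540 nm, emission 590 nm, with Rose Bengal sodium as the equivalency standard.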

[14] = qHTS assay to test for compound auto fluorescence at 460 nm (blue) in HepG2 cell free culture (AID 720685)
Summary of the method: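 Compound (23 nL) or DMSO pinned into cell-free MEM with 10% FBS; blue fluorescence read at 405/460 nm excitation/emission, expressed as auto-fluorescence equivalency to triamterene.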

[15] = qHTS assay to test for compound auto fluorescence at 535 nm (green) in HepG2 cell free culture (AID 720686)
[16] = qHTS assay to test for compound auto fluorescence at 460 nm (blue) in HepG2 cells (AID 720687)
Summary of the method: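 HepG2 cells in MEM with 10% FBS, attached overnight at 37 C, were exposed to compound or DMSO for 1 hr at 37 C, 5% CO2. Blue fluorescence was read at 405/460 nm, with triamterene as reference fluorophore.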

[17] = target: Glucocorticoid receptor (Homo sapiens) (UniProt P04150); test: qHTS assay to identify small molecule agonists of the glucocorticoid receptor (GR) signaling pathway (AID 720691; active = well fitted activation curve with a large enough effect in the signal ratio in the repeat runs, not every such curve was filed as active; the % refers to the signal ratio); settings: GR-bla HeLa, beta-lactamase reporter ratio, 18 h; activation: at 62.4 µM (top of the series) unless noted
Sequence of Glucocorticoid receptor (Homo sapiens) (P04150 whole entry, looked up): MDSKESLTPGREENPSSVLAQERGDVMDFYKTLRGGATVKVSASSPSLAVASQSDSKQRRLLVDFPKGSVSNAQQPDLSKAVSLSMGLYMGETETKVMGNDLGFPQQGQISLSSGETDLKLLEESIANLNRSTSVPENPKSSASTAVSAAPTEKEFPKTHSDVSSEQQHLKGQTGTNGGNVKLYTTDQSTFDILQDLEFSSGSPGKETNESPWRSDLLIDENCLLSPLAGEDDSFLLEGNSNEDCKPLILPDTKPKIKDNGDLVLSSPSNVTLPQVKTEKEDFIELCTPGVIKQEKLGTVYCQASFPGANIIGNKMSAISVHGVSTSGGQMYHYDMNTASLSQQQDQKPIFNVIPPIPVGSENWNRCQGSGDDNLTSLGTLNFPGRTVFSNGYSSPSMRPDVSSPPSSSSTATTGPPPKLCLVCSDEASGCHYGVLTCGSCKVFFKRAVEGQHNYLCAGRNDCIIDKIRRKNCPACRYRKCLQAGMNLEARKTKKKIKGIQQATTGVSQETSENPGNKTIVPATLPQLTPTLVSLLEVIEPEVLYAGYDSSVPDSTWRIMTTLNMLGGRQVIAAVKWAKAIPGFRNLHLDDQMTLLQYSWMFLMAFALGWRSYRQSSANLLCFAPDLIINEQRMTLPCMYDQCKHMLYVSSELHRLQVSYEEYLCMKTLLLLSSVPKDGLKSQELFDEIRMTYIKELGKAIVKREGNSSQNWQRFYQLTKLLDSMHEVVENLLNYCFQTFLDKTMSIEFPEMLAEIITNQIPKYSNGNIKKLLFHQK
Summary of the method: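 Agonist mode in a HeLa line carrying a GRE-controlled beta-lactamase reporter. Compounds act for 18 h at 37 C before a 2 h room-temperature FRET substrate step and fluorescence reading.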

[18] = target: Glucocorticoid receptor (Homo sapiens) (UniProt P04150); test: qHTS assay to identify small molecule antagonists of the glucocorticoid receptor (GR) signaling pathway (AID 720692; active = well fitted inhibition curve with a large enough effect in the signal ratio in the repeat runs, not every such curve was filed as active; the % refers to the signal ratio)
Summary of the method: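 Cells plated, rested 4 h at 37 C/5% CO2; compounds in DMSO pin-transferred; dexamethasone added to 5 nM final; 18 h at 37 C; B/G FRET substrate added, 2 h room temperature; fluorescence measured.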

[19] = qHTS assay for small molecule disruptors of the mitochondrial membrane potential - cell viability (AID 720634; calls by dose curve;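 note: human HepG2 liver cancer cells; nearly all actives have a fitted effect of over 20% in size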)
Summary of the method: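 After overnight attachment at 37 C, HepG2 cells received compound or DMSO vehicle for 1 hr. Viability is then taken from ATP-driven luminescence following a 30 min room-temperature CellTiter-Glo step.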

[20] = qHTS assay for small molecule disruptors of the mitochondrial membrane potential (AID 720635)
Summary of the method: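 HepG2 cells exposed to compound 1 hr at 37C, then Mito-MPS dye 30 min. Ratio read of aggregate (540/590 nm) versus monomer (490/535 nm) fluorescence.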
% is set by controls: 0 for no effect and ±100 for the full control effect.

O=[N+]([O-])c1cccc(S(=O)(=O)O)c1
inactive: Potency [1] | Potency [2] | Potency [3] | Potency [4] | Potency [5] | Potency [6] | outcome [7] | Potency [8] | outcome [9] | outcome [10] | outcome [11] | Potency [12] | Potency [13] | outcome [14] | Potency [15] | outcome [16] | Potency [17] | Potency [18]

CCCCCCCCCOS(=O)(=O)O
inactive: Potency [1] | Potency [2] | Potency [4] | Potency [19] | Potency [5] | Potency [6] | outcome [7] | Potency [8] | outcome [9] | outcome [10] | outcome [11] | Potency [12] | Potency [13] | Potency [15] | outcome [16]

O=C1OC(CN2CCOCC2)CN1/N=C/c1ccc([N+](=O)[O-])o1 (centres undefined)
inactive: Potency [1] | Potency [2] | Potency [4] | Potency [19] | Potency [20] | fluorescence, relative to Rose Bengal [5] -0.0946% [at 18.6 µM] | fluorescence, % of fluorescein control [6] -0.0437% [at 18.6 µM] | fluorescence, % of triamterene [7] -0.0248% [at 18.6 µM] | fluorescence, % of fluorescent control [8] 0.088% [at 18.6 µM] | fluorescence, % of fluorescein [9] -0.416% [at 18.6 µM] | fluorescence, % of fluorescent control [10] -0.128% [at 18.6 µM] | activity change [11] -0.0395% [at 18.6 µM] | fluorescence, % of fluorescent control [12] 0.0972% [at 18.6 µM] | fluorescence, % of Rose Bengal [13] 0.113% [at 18.6 µM] | fluorescence, % of fluorescent control [14] -0.135% [at 18.6 µM] | fluorescence, % of fluorescein control [15] -0.14% [at 18.6 µM] | fluorescence, % of fluorescent control [16] -0.0405% [at 18.6 µM] | Potency [17] | Potency [18]

COc1cc2nc(N3CCN(C(=O)C4COc5ccccc5O4)CC3)nc(N)c2cc1OC (centres undefined)
inactive: Potency [1] | Potency [2] | Potency [4] | Potency [19] | Potency [20] | Potency [5] | Potency [6] | outcome [7] | Potency [8] | outcome [9] | outcome [10] | outcome [11] | Potency [12] | Potency [13] | outcome [14] | Potency [15] | outcome [16]

CN(C)C(=O)NC1(c2ccccc2)CCN(CC[C@@]2(c3ccc(F)c(F)c3)CN(C(=O)c3ccccc3)CCO2)CC1
inactive: Potency [1] | Potency [2] | Potency [4] | Potency [19] | Potency [5] | Potency [6] | outcome [7] | outcome [9] | outcome [10] | outcome [11] | Potency [12] | Potency [13] | Potency [15] | outcome [16] | Potency [17]

CC(COCCO)OCCO (centres undefined)
inactive: Potency [1] | Potency [2] | Potency [4] | Potency [19] | Potency [5] | Potency [6] | outcome [7] | Potency [8] | outcome [9] | outcome [10] | outcome [11] | Potency [12] | Potency [13] | Potency [15] | outcome [16]
